PubChem BioAssay AID504332 (National Center for Advancing Translational Sciences (NCATS), 2011)
Several values for one entry are separate records, joined by “and”; a condition that tells them apart may be missing. Equal entries are not always repeated. About 31,000 (8.9%) of roughly 350,000 compounds were called active. Inconclusive results (about 15%) are left out. The call rests on the fitted dose curve; in most records, active means well fitted inhibition curve with a large enough effect; inconclusive means small, poorly fitted or top-dose-only effect; inactive means no such curve, though single readings can be large or run the other way. For the sample, actives were picked, then their nearest neighbours and some compounds at random. Some compounds were tested as several samples or in several runs, with calls that do not always agree.

These compounds were tested against Histone-lysine N-methyltransferase EHMT2 (Homo sapiens) (UniProt Q96KQ7) (assay: qHTS Assay for Inhibitors of Histone Lysine Methyltransferase G9a). Settings: G9a H3K9 monomethylation, AlphaScreen, 2 h; series mostly up to 59 µM.
Method in brief: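 Quantitative HTS format: methyltransferase activity on a biotin-tagged H3K9 peptide is measured by AlphaScreen, using a rabbit anti-monomethyl-H3K9 antibody with streptavidin donor and anti-IgG acceptor beads. Final levels are 20 nM enzyme, 500 nM peptide, 20 uM SAM; 2 h RT.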
Further: nearly all actives have a fitted effect of over 75% in size.
On the % scale 0 is the no-effect control and ±100 the full control effect; potency means the concentration at half of the fitted maximal effect.

Sequence of Histone-lysine N-methyltransferase EHMT2 (Homo sapiens) (Q96KQ7 913-1193 limits assumed): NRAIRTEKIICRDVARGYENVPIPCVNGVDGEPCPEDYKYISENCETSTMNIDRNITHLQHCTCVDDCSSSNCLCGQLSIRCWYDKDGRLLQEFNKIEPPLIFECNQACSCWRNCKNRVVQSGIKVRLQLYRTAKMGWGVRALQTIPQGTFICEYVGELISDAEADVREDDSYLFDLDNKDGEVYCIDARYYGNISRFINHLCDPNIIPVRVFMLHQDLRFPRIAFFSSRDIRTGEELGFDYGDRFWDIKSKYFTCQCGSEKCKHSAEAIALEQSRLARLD

activity, negative = inhibition, inactive:
COc1ccccc1C(=O)NC(CCSC)C(=O)N1CCN(C(C)=O)CC1 (centres undefined) 8.08% [at 12.7 µM], COC(=O)c1ccc(Cn2c(SCC(=O)N(C)c3ccccc3)nc3ccccc32)cc1 -1.12% [at 12.7 µM], O=C(c1cc(C(=O)N2CCN(c3ccc(F)cc3)CC2)cc([N+](=O)[O-])c1)N1CCN(c2ccc(F)cc2)CC1 1.74% [at 0.501 µM], CCOc1ccc2c(c1)c(=O)c(S(=O)(=O)c1ccc(C)cc1)cn2CC 6.41% [at 102 µM], CCN(c1ccccc1)S(=O)(=O)c1cc(C(=O)NCc2ccccn2)ccc1C 26.1% [at 102 µM], COc1cc(N=Cc2c(O)c3ccccc3oc2=O)c(OC)cc1Cl 16.1% [at 0.501 µM], CC(NCC(=O)Nc1ccccc1C(=O)NC1CC1)c1ccccc1Cl (centres undefined) 3.45% [at 12.7 µM], O=S(=O)(c1ccc(SCc2ccccc2)nc1)N1CCCCCC1 -5.2% [at 12.7 µM], COc1ccccc1CC(=O)Nc1ccc(S(=O)(=O)N2CCCC2)cc1 10.5% [at 102 µM], COc1ccc(C2CC(=O)Nc3cc(C)c(C)cc32)c(OC)c1OC (centres undefined) 11.9% [at 102 µM], Cn1c(=O)c(=O)n(C)c2cc(S(=O)(=O)NCCc3ccccc3)ccc21 29.1% [at 0.501 µM], CCCCN(CCCC)CCCNC(=O)CN1C(=O)COc2ccc(S(=O)(=O)N3CCC(C)CC3)cc21 56.2% [at 102 µM], CCCc1cc(=O)oc2cc(OCC(=O)Nc3ccc(CN4CCOCC4)cc3)c(Cl)cc12 3.1% [at 0.501 µM], CN1CCN(C(c2cc3cc4c(cc3[nH]c2=O)OCCO4)c2nnnn2C2CCCC2)CC1 (centres undefined) -7.18% [at 102 µM]

Potency, active:
COC(=O)c1c(-c2ccc(C)cc2)csc1N 31.6 µM, Cc1ccc(-c2nn(-c3ccccc3)cc2/C=C2\SC(=S)N(CCCCCC(=O)O)C2=O)o1 3.98 µM, CCOc1cc(C(=S)N2CCOCC2)ccc1O 4.47 µM, O=C(O)[C@@H](S)[C@H](S)C(=O)O 6.31 µM, COc1ccc(N2CCN(c3ccc([N+](=O)[O-])cc3Cl)CC2)cc1 7.94 µM, O=C(Cc1ccccc1)NC(=S)Nc1ccc(N2CCCCC2)cc1 7.94 µM, O=C1C(=O)N(CCN2CCOCC2)C(c2ccccn2)/C1=C(/O)c1ccc(Cl)cc1 (centres undefined) 7.94 µM, Cc1cccc(-c2nc3ccc(C(=O)NCCN4CCN(C)CC4)cc3nc2-c2cccc(C)c2)c1 70.8 µM, OCCN1CCN(C(=S)c2ccc(-c3ccccc3)cc2)CC1 22.4 µM, NC(=O)c1ccc(Nc2ccc3nonc3c2[N+](=O)[O-])cc1 56.2 µM, Cc1nc2ccc(C(=O)O)cc2[nH]1 70.8 µM, O=C(CN1CCN(c2ccc(F)cc2)CC1)Nc1cccc(C(F)(F)F)c1 50.1 µM, O=C(c1cccnc1)N(c1cc2sc(=O)oc2c2ccccc12)S(=O)(=O)c1ccccc1 1.12 µM, Cc1ccc2nc(N(CCN(C)C)C(=O)C3=COCCO3)sc2c1 79.4 µM, COc1cc(/C=N\Nc2nc(-c3cccs3)c(NC(C)=O)s2)ccc1O 11.2 µM, CCN1C(=NCCc2cccnc2)N[C@@H](c2ccccc2)C(C(=O)OC)=C1C 44.7 µM, COC(=O)c1cn(C)c2ccc(S(=O)(=O)N3CC(C)CC(C)C3)cc2c1=O (centres undefined) 56.2 µM

Potency, inactive and 50.1 µM (active):
Cc1ccc(C(=O)C[n+]2cc(-c3ccccc3)n3c2CCCCC3)cc1

Potency, inactive:
Cn1c(SCC(=O)N2CCOCC2)nnc1-c1ccc2ncccc2c1, CCCOc1ccc(C2c3c(-c4ccccc4O)n[nH]c3C(=O)N2Cc2cccnc2)cc1 (centres undefined), Cc1cc(-c2ccc(C)c(S(=O)(=O)N3c4ccccc4CC3C)c2)on1 (centres undefined), COc1ccc(C(=O)C2CCCN(S(=O)(=O)c3cccc(C)c3)C2)c(C)c1 (centres undefined), O=C(N/N=C/c1c(Cl)[nH]c2ccccc12)c1sc2ccccc2c1Cl, CCCCn1c(CNC(=O)C23CC4CC(CC(C4)C2)C3)nnc1SCC(=O)Nc1ccc(C)cc1, Cc1ccc2[nH]cc(CCNC(=O)C3CCCCC3)c2c1, O=C(c1ccc(OC2CCN(Cc3ccccn3)CC2)cc1)N1CCCCCC1, CCN1CCN(c2cc(C)c3cc(NC(=O)c4cc(Cl)ccc4OC)ccc3n2)CC1, Cc1ccc(CN2CCC(CNC(=O)c3cnn(-c4ccc(C)cc4)c3C3CCN(C(=O)OC(C)(C)C)CC3)CC2)cc1, COc1cc(OC)nc(NC(=O)CCl)n1, COc1cccc(CNc2nccn(-c3ccc(OC)c(OC)c3)c2=O)c1, O=C(NCCOCc1ccc(Cl)cc1)c1ncn[nH]1, O=C(CSC1=NS(=O)(=O)c2cc(F)ccc2N1)Nc1ccccc1F, CC1CCCCN1Cc1c(O)ccc2c(=O)c(-c3cccc(Cl)c3)c(C(F)(F)F)oc12 (centres undefined), COc1cnc(-c2ccccn2)nc1Oc1ccc(C(C)(C)C)cc1, COc1ccc(-n2nc(C(=O)NCC(=O)N3CCCCCC3)c3ccccc3c2=O)cc1Cl, COc1ccc(/C=N\NC(=O)c2sc(N)nc2C)cc1OC, CCOc1cc(N2CCOCC2)c(OCC)cc1NC(=O)c1cc(C)nc2ccccc12, O=C(CCCn1c(SCC(=O)c2ccc(F)cc2)nc2ccccc2c1=O)NCc1ccco1, CCOC(=O)C1(C)NC(c2ccco2)C2C(=O)N(c3ccccc3)C(=O)C21 (centres undefined), Cc1ccc(S(=O)(=O)n2nc(C)c(S(=O)(=O)N3CCCCCC3)c2C)cc1, Cc1ccc(S(=O)(=O)c2nnn3c2nc(N2CCN(c4ccccc4F)CC2)c2cc(Cl)ccc23)cc1C, O=C(Nc1ccc(Br)cc1)c1cc2nc(-c3ccccc3)cc(-c3ccccc3)n2n1, Cc1cc(C(=O)CCC(=O)NNC(=O)c2ccccc2O)c(C)s1, O=C(COc1ccccc1)NCc1ccc2c(c1)CCN2C(=O)c1ccc(F)cc1, Cc1c(C(=O)Nc2cccc(Cl)c2)oc2ccc(S(=O)(=O)N3CCOCC3)cc12, Cc1ccc(Cl)cc1N1CCN(C(=O)c2cccn3c(=O)c4cc(Cl)ccc4nc23)CC1, COc1ccc2c(CNCCc3ccccc3C)c(C(=O)O)n(Cc3ccccc3C)c2c1, Cc1c(Cl)cccc1NC(=S)NCc1ccc2c(c1)OCO2, CCOC(=O)C1=NN(c2ccc(Cl)cc2)/C(=C/C2=NCCc3cc(OC)c(OC)cc32)S1, CC(=O)Nc1cccc(C(=O)Nc2nc(C)cs2)c1, CCc1ccc(C2C(C#N)=C(N)N(N(C)C)C3=C2C(=O)CCC3)s1 (centres undefined), Cc1ccccc1CNC(=O)CCc1cn(Cc2ccccc2C)c2ccccc12, c1ccc(C(c2ccccc2)N2CCN(Cc3nnnn3C3CCCCC3)CC2)cc1, CCOc1ccc(Nc2c(S(=O)(=O)c3ccccc3)cnc3ccccc23)cc1, COc1cc(/C=N/NC(=O)c2cccnc2)ccc1OC(=O)c1cccc(Br)c1, O=C(Nc1cccc(Cl)c1Cl)c1ccccc1NC(=O)C1CC=CCC1C(=O)O (centres undefined), COc1ccc(C(=O)Nc2ccc3nc(N4CCCCC4)cc(C)c3c2)cc1OC, Cc1ccccc1NC(=O)CN1C(=O)C(C)(C)c2ccccc21, CCOc1ccccc1CNC(=O)c1ccc(-n2c(C)cc3c2CCC(C)C3)cc1 (centres undefined), CCC(C)c1ccc2oc(-c3ccc(NC(=O)c4cc5ccccc5o4)cc3)nc2c1 (centres undefined), Cc1cccc(OCC(=O)NCCCNC(=O)c2ccccn2)c1, CCOc1ccc(N(CC)S(=O)(=O)N2CCCC(C(=O)NCc3ccc(Cl)cc3)C2)cc1 (centres undefined), CCc1nnc(NC(=O)CCC(=O)N2CCN(c3cc(C)ccc3C)CC2)s1, CCOc1ccc2nc(N3CCC(C(=O)Nc4cc(C)ccc4C)CC3)sc2c1, CCN(CC(=O)Nc1ccccc1C(F)(F)F)C(=O)C1CCN(C(=O)Nc2ccccc2)CC1, Cc1ccc(C2=NN(C(=O)COc3ncnc4ccccc34)C(c3ccco3)C2)cc1 (centres undefined), CCN(CC(=O)Nc1ccc(OC)cc1)C(=O)c1ccc(=O)n(Cc2ccccc2)n1, CCOC(=O)C(C)n1cnc2c(nnn2-c2cccc(OC)c2)c1=O (centres undefined), COc1cc(Cl)c(NC(=O)C(NS(=O)(=O)c2cccs2)C(C)C)c(OC)c1 (centres undefined), CCOC(=O)N1CCC(N2Cc3cccc(C(=O)Nc4c(C)cccc4CC)c3C2=O)CC1, CC(=O)Nc1ccc(NC(=O)CSc2nnnn2C2CCCCC2)cc1, CC(=O)Nc1ccc(NC(=O)CSc2nnnn2-c2ccccc2F)cc1, Cc1ccc(N2C(=O)C3CC3C2=O)cc1 (centres undefined), CC1CN(C(=S)Nc2ccc(S(N)(=O)=O)cc2)CC(C)O1 (centres undefined), COc1ccc(Cn2ccnc2SCC(=O)NCc2ccco2)cc1, O=C(c1ccc(S(=O)(=O)N2CCCC2)cc1)N1CCN(c2ccccc2F)CC1, CCOc1ccc(CNC(=O)c2ccc(CS(=O)c3ccccc3)o2)cc1 (centres undefined), CCCCNC(=O)c1cc(-c2ccc(Cl)c(Cl)c2)on1, CC(C)c1ccc(NC(=O)NC2CCCCC2)cc1, CCc1ccc(NC(=O)Cn2nnc(C(=O)NCc3ccc4c(c3)OCO4)c2N)cc1
